Shown are actives, neighbours in structure and some others; about 11% of the full set was active somewhere.
HEK293 tox: HEK 293 cell cytotoxicity; HEK 293 viability, ATP luminescence (CellTiter-Glo), 48-72 h; Potency, µM (doses to about 115 µM), for the others: top-dose activity change, negative = cytotoxicity, hits mostly inhibitors; hit rate 6.6% among 94,000; AID 1345083; also: % is scaled to controls: 0 for no effect and ±100 for the full control effect; nearly all actives have a fitted effect of over 60% in size
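HEK 293 cells at 250 cells/well were exposed to compounds by pintool transfer for 48 or 72 hr at 37 degree Celsius, 5% CO2. Viability was read as ATP-coupled luminescence with CellTiter-Glo after 10 min at room temperature.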
3T3 cytotox: NIH 3T3 cell cytotoxicity | NIH 3T3 viability, CellTiter-Glo ATP luminescence, 48-72 h | Potency, µM (top dose mostly 96.7 µM), inactives show at the highest dose activity change, negative = cytotoxicity, actives largely listed as inhibitors | hit rate 4.3% among 94,000 | AID 1345082; also: % is scaled to controls: 0 for no effect and ±100 for the full control effect; nearly all actives have a fitted effect of over 55% in size
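Cytotoxicity was measured by CellTiter-Glo ATP luminescence after 48 or 72 h compound exposure at 37 °C. Mouse NIH 3T3 fibroblasts were seeded at 400 cells/well and dosed by 23 nL pin transfer.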
hNpr1 antagonist: human Npr1 receptor antagonism. P16066. HEK293 hNpr1 GloSensor cGMP, ANP-stimulated luminescence. Potency, µM (highest dose often 46.3 µM), for inactives: at the top dose activity change, negative = inhibition, usual class: inhibitors. hit rate 1.6% among 76,000. AID 1347048; calls by dose curve; also: % is scaled to controls: 0 for no effect and ±100 for the full control effect; nearly all actives have a fitted effect of over 60% in size
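HEK293 cells stably expressing human Npr1 and cGMP GloSensor pGS-40F, loaded 2 h with 2% GloSensor reagent, given compound 30 min at room temperature. Luminescence read before and 20 min after 0.1 nM hNppA.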
FLuc inh: inhibitors of firefly (Photinus pyralis) luciferase; purified P. pyralis luciferase, luminescence, biochemical; P08659; AID 1347043; Potency, µM (highest dose often 115 µM), actives largely listed as inhibitors; hit rate 2.5% among 76,000; also: % is scaled to controls: 0 for no effect and ±100 for the full control effect; nearly all actives have a fitted effect of over 65% in size
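Inhibitors were tested against purified firefly luciferase in a biochemical, low-substrate format (both substrates at 10uM) and luminescence measured with a CCD imager.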
Npr1 antag conf: confirmation of human Npr1 natriuretic peptide receptor antagonists. hit rate 76% among 1,400. shares compounds with hNpr1 antagonist. HEK293 hNpr1 cGMP GloSensor luminescence, ANP-stimulated. Potency, µM (series often up to 57.6 µM), for the others: at the highest dose activity change, negative = inhibition, hits mostly inhibitors; calls by dose curve; also: nearly all actives have a fitted effect of over 70% in size
Npr2 selectivity: hNpr2 antagonism, selectivity versus Npr1; AID 1347046; Potency, µM (doses to about 57.6 µM), for the others: at the highest dose activity change, negative = inhibition, hits mostly inhibitors; shares compounds with hNpr1 antagonist; HEK293 hNpr2 GloSensor cGMP luminescence, CNP-stimulated; hit rate 67% among 1,400; calls by dose curve; also: nearly all actives have a fitted effect of over 70% in size
FLuc counter: counter-screen for Npr1 antagonists: firefly luciferase inhibitors; shares compounds with hNpr1 antagonist; purified FLuc enzyme, luminescence, Km substrate; Potency, µM (series often up to 57.6 µM), without a hit: at the top dose activity change, negative = inhibition, usual class: inhibitors; hit rate 0.7% among 1,400; also: 0% is about no effect
GloSensor cGMP: control cell line activity, Npr1 antagonist counter-screen; shares compounds with hNpr1 antagonist; HEK293 GloSensor cGMP, SNP-stimulated, luminescence; Potency, µM (doses to about 57.6 µM), for inactives: top-dose activity change, negative = inhibition, usual class: inhibitors; hit rate 69% among 1,400; AID 1347051; calls by dose curve; also: % is scaled to controls: 0 for no effect and ±100 for the full control effect; nearly all actives have a fitted effect of over 70% in size
The depositor's hits bear a star; i = inactive; ? = inconclusive; . = no result given; [ ] = another dose, or the depositor's remark. Unless noted, calls follow the shape of the dose curve; as a rule, active = well fitted curve in the direction sought with a large enough effect; inconclusive = small, poorly fitted or top-dose-only effect, or another doubt; inactive = no such curve, though single readings can be large; an effect the other way counts as inactive or inconclusive. Potency is read from the fitted curve at half-maximal effect.

SMILES | HEK293 tox | 3T3 cytotox | hNpr1 antagonist | FLuc inh | Npr1 antag conf | Npr2 selectivity | FLuc counter | GloSensor cGMP
CC1=C(C(=O)OC(C)C)C(c2ccccc2Cl)N2C(CC(=O)N3CCOCC3)=CSC2=N1 (stereo unspecified) | ? | -31% | 14µM* | i | ? | ? | 2% | ?
CCCOc1ccccc1C(=O)N1CCc2onc(-c3ccccc3)c2C1 | ? | ? | ? | i | ? | ? | 2% | -23%
Cc1ncnc(N2CCC(CO)(Cc3ccccc3C(F)(F)F)CC2)c1C | 40µM* | ? | 11µM* | i | 24µM* | 24µM* | 2% | 19µM*
COc1ccc(C)cc1-c1ccc(COc2ccc3c(cnn3CCC(=O)O)c2)cc1 | ? | -16%[138 µM] | -1%[70.6 µM] | i | . | . | . | .
Cn1cc(CN2CCCC(COc3ccccc3C(=O)N3CCCCC3)C2)c2ccccc21 (stereo unspecified) | ? | ? | -18% | i | . | . | . | .
COc1ccc(C(=O)N2CCC3(CC2)N=C(c2ccc(Cl)cc2)NO3)cc1F | ? | -26% | 10µM* | i | 19µM* | 19µM* | -5% | 22µM*
COc1ccc(OCC2(C)COc3ccc(C(=O)NCc4cccnc4)cc3N2)cc1 (stereo unspecified) | ? | ? | ? | i | . | . | . | .
Cc1oc(C(O)c2ccccc2F)nc1C(=O)Nc1ccccc1C(N)=O (stereo unspecified) | ? | ? | 25µM* | i | 31µM* | 35µM* | 3%[86.2 µM] | 35µM*
CC(C)c1ccc(CN2CC[C@@H]3OCC(=O)N(C(C)C)[C@H]3CC2)cc1 | ? | ? | 8.9µM* | i | 7.9µM* | 11µM* | 0%[86.2 µM] | 6.3µM*
O=C(NCCc1ccccc1)c1ccc2nnc(-c3ccc(F)cc3)n2c1 | -24% | ? | . | . | . | . | . | .
Cc1ccccc1-c1cnc2[nH]cc(CC(=O)NC3CC3)c2c1 | ? | ? | 14µM* | i | 13µM* | 18µM* | 13%[86.2 µM] | 13µM*
CC(C)c1noc(-c2cn(C3CCN(C(=O)c4cccc(Br)c4)C3)nn2)n1 (stereo unspecified) | ? | -29% | 11µM* | i | 19µM* | 22µM* | 2% | 22µM*
COc1cccc(N2C(=O)NC(=NC3CCCCC3)C23CCN(Cc2cccn2C)C3)c1 (stereo unspecified) | -7% | -10% | . | . | . | . | . | .
CC(C)(CN1CCOCC1)NC(=O)c1csc2nc(-c3ccc(F)cc3)cn12 | ? | -27% | 0% | i | . | . | . | .
COc1ccc(-c2nccn3cc(C(=O)NCc4cccnc4)nc23)cc1 | -29% | ? | 11µM* | i | 24µM* | 19µM* | 1% | 4%
O=[S+]([O-])(c1cccs1)N1CCCC2(CC(Cc3ccccc3)=NO2)C1 (stereo unspecified) | ? | -28% | 0% | i | . | . | . | .
C[C@@H]1C(=O)O[C@H]2[C@H]1CC[C@@]1(C)Cc3sc(NC(=O)c4ccc(N(C)C)cc4)nc3[C@@H](C)[C@H]21 | ? | 32µM* | 8.9µM* | i | 14µM* | ? | -1% | 11µM*
Cc1cc(=O)n(CC(=O)Nc2ccc(C)c(Cl)c2)c(N2CCc3ccccc3C2)n1 | ? | ? | -7% | i | . | . | . | .
COc1ccccc1OCCNC(=O)CC1=C2CCCCC2N(Cc2ccccc2)C1=O (stereo unspecified) | ? | -20% | 2% | i | . | . | . | .
CC(=O)N1CCC2(CC1)CC(N(Cc1ccc(F)cc1)C1CC1)CCO2 (stereo unspecified) | -11% | 4% | 4% | i | . | . | . | .
COc1ccc(CN2CCOc3ccc(C(=O)NCc4ccc(C)cc4)cc3C2)cc1OC | ? | ? | -13% | i | . | . | . | .
FC(F)(F)c1ccc(O[C@H]2COCCN(c3nc4ccccc4o3)C2)nc1 | 100µM* | ? | 35µM* | i | 40µM* | 35µM* | 0%[86.2 µM] | 35µM*
CCNC(=O)O[C@@H]1CO[C@H]2[C@@H]1OC[C@@H]2Nc1nccc(-c2ccc(-c3ccccc3)cc2)n1 | 10µM* | ? | 6.3µM* | i | 6.9µM* | 14µM* | 0% | 9.7µM*
O=C(NCCNC(=O)c1ccc(-c2cccc(C(F)(F)F)c2)cc1)c1ccccc1 | -25% | -6% | . | . | . | . | . | .
CN1C[C@@H](NC(=O)CC(C)(C)CC(=O)O)C[C@H]1c1nc(-c2ccc3ccccc3c2)no1 | i | -7% | 5% | ? | . | . | . | .
SMILES | HEK293 tox | 3T3 cytotox | hNpr1 antagonist | FLuc inh | Npr1 antag conf | Npr2 selectivity | FLuc counter | GloSensor cGMP
COc1ccc(CNC(=O)[C@@H](C)C2CC[C@@]3(C)CC[C@H](NC(=O)c4cncnc4)[C@@H](C)[C@@H]3[C@H]2O)cc1OC (stereo partly specified) | ? | -29% | 1% | i | . | . | . | .
O=C(Nc1ccc(F)c(Cl)c1)C1=NO[C@@H]2CN(Cc3cccnc3)C[C@H]12 | ? | ? | 28µM* | i | 35µM* | 35µM* | -3%[86.2 µM] | 31µM*
CCC(=O)N1CCc2c(C(=O)NCC(C)C)cccc21 | 4% | -11% | 0% | i | . | . | . | .
O=C(Nc1ccc(F)cc1)c1ccc2cc[nH]c2n1 | ? | ? | . | . | 25µM* | 31µM* | 0.89µM* | 25µM*
O=C(CCc1ccccc1)N1CCC(c2nc(C3CCOCC3)no2)C1 (stereo unspecified) | -11% | -10% | -18% | i | -17% | -2% | -2% | -12%
CC(C)CCN1CC2(Cc3ccccc3C(=O)N2)C1 | -8%[172 µM] | -12%[138 µM] | . | . | . | . | . | .
O=C(Nc1cccc(-c2nnc3n2CCCC3)c1)c1cccc(F)c1 | 4% | -13% | 2% | i | . | . | . | .
O=C(NC1CCCC1)c1ccc(-c2ccc(N3CCSCC3)nc2)cc1 | ? | -3% | 3% | i | . | . | . | .
Cc1ccccc1[C@@H]1CN(C(=O)CCC(=O)NC2CCCC2)C[C@H]1C(=O)O | -11% | -11% | 0% | i | . | . | . | .
F[C@@H]1CN(Cc2ccc(C(F)(F)F)cc2)C[C@@H]1OCc1nc2ccccc2[nH]1 | 79µM* | ? | 28µM* | i | 40µM* | 40µM* | -2%[86.2 µM] | 40µM*
